Assay outcomes (PubChem BioAssay)
Rows were chosen to be rich in hits. Some 11% of all compounds tested hit in one or more screens of this group.
PNC assembly inh: perinucleolar compartment assembly inhibition; PC3M PTB-GFP, PNC prevalence imaging, 16 h; hits give low values; activity change (PNC), negative = inhibition, % at 10 µM; 3.1% of 140,000 active; AID 2417;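 active = readout at or below -70, meaning at least 70% loss of cells showing the perinucleolar compartment, a nuclear body marking cancer cells; inconclusive = readout between -30 and a set limit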
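Read-out is percentage of cells bearing a perinucleolar compartment, from automated 20x imaging of fixed, Hoechst-stained PC3M PTB-GFP cells. Cells were seeded 4 h, then exposed 16 h to compound (23 nl of library stock) in duplicate plates.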
HPGD inh: inhibitors of human 15-hydroxyprostaglandin dehydrogenase (HPGD); P15428; purified HPGD, NADH fluorescence kinetic, PGE2 substrate; Potency, µM, actives largely listed as inhibitors; 4.3% of 150,000 active; AID 894
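NADH formation kinetics: reaction with 30 uM PGE2 and 1 mM NAD+ (final), 20 nM enzyme, Tris-HCl pH 8 with Tween 20, after 15 min compound preincubation at room temperature. Fluorescence change, last versus first of five reads.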
ALDH1A1 block: ALDH1A1 (human) enzyme inhibition. Purified ALDH1A1, NADH fluorescence, propionaldehyde substrate. Potency, µM (top dose mostly 75.3 µM), most hits filed as inhibitors. 7.3% of 220,000 active. AID 1030
Target sequence (P00352 whole entry, looked up): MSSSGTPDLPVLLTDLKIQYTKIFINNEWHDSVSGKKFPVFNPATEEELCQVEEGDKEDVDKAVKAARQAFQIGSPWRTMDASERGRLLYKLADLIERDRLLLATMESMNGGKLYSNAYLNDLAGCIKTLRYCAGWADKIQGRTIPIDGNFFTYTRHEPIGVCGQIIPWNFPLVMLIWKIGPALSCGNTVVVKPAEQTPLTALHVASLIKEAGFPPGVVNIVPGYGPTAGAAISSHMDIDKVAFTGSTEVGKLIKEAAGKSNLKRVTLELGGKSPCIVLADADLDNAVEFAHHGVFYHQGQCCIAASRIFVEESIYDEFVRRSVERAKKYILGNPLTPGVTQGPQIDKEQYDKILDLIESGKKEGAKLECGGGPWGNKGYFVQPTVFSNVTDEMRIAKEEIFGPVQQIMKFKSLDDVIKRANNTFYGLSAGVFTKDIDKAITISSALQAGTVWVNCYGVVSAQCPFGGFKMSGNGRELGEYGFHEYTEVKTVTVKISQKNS
Large screens that a line does not name were inactive. Unless noted, calls follow the shape of the dose curve; as a rule, active = well fitted inhibition curve with a large enough effect (not every such curve was filed as active); inconclusive = small, poorly fitted or top-dose-only effect, or another doubt; inactive = no such curve, though single readings can be large or run the other way.

CC(/C=C(\NC(=O)c1ccccc1)C(=O)N=Nc1c(O)[nH]c2ccc(C)cc12)=C\c1ccccc1	none
CS(=O)(=O)c1ccc(C(=O)N2CCN(Cc3ccccc3)CC2)cc1	none (no result: PNC assembly inh, HPGD inh)
CCN1C(=O)S/C(=C/c2ccc(Sc3nc4ccccc4[nH]3)o2)C1=O	PNC assembly inh inconclusive, HPGD inh 13µM
CCn1c(SCc2ccc(F)cc2)nc2c(c1=O)SCC2	none (no result: PNC assembly inh, HPGD inh)
Cn1c(SCC(=O)NCc2ccc3c(c2)OCO3)nnc1C1COc2ccccc2O1 (centres undefined)	none
Nc1nc2n(n1)C(c1c(F)cccc1Cl)CC(c1ccc(F)cc1)N2 (centres undefined)	PNC assembly inh inconclusive
CCC1(C)NC(=O)N(CC(=O)N2N=C(c3ccccc3)CC2c2ccc(OC)cc2)C1=O (centres undefined)	none (no result: HPGD inh)
Cc1cc(C)nc(NS(=O)(=O)c2ccc(NC(=O)c3ccco3)cc2)n1	none
CC1CN(S(=O)(=O)c2ccc(NC(=O)c3cc(-c4ccccc4O)n[nH]3)cc2)CC(C)O1 (centres undefined)	HPGD inh 14µM
COCCn1c(SCC(=O)Nc2ccc(Cl)c(S(=O)(=O)N(C)C)c2)nc2ccccc21	PNC assembly inh inconclusive, ALDH1A1 block 32µM
CC(C)CC(=O)OC1C(N2CCOCC2)c2c(ccc(/C=C/C(=O)N3CCOCC3)c2O)OC1(C)C (centres undefined)	HPGD inh inconclusive
O=C(O)c1cc(-c2ccncc2)nc2ccccc12	none (no result: PNC assembly inh)
CC[n+]1ccc(C[n+]2ccccc2)c2ccccc21	PNC assembly inh -82, HPGD inh inconclusive, ALDH1A1 block 19µM
CC(C)Cn1c(-c2ccco2)csc1=Nc1cccnc1	ALDH1A1 block 12.6µM
COCCNC(=O)[C@H](C)/C=C(\c1cccnc1)C(NC(=O)OCc1ccccc1)c1ccc(C(=O)OC)cc1 (some centres undefined)	none (no result: PNC assembly inh)
CCn1c(COc2ccc3c(c2)CCCC3)nnc1SCC(=O)Nc1ccc(C(=O)OC)cc1	none (no result: HPGD inh)
O=C(NCc1ccccc1)c1ccc(CS(=O)(=O)c2ccccc2)o1	none
O=C(CSc1cn(Cc2ccccc2)c2ccccc12)Nc1nccs1	ALDH1A1 block 14.1µM
CCN(CC)c1ccc(C(=O)N/N=C/c2ccccc2OC(F)F)cc1	none (no result: PNC assembly inh, HPGD inh)
Nc1ccc2[nH]ncc2c1	HPGD inh inconclusive, ALDH1A1 block inconclusive
O=C(CSc1nc2ccccc2s1)NCc1ccc2c(c1)OCO2	HPGD inh 32µM, ALDH1A1 block 14µM
CC(NC(=O)c1ccc2c(c1)OCCO2)c1ccc(S(N)(=O)=O)cc1 (centres undefined)	none (no result: PNC assembly inh, HPGD inh)
C#CC(CC)(CC)NC(=S)Nc1cccc(C(C)=O)c1	none
Cc1occc1C(=O)NCc1ccccc1	none
CCC1(C)Cc2c(sc3nn[nH]c(=O)c23)CO1 (centres undefined)	HPGD inh inconclusive, ALDH1A1 block inconclusive
S=C(NC1CCCCC1)NC1CCCCC1	ALDH1A1 block inconclusive (no result: PNC assembly inh)
C[C@@]12CCC3c4ccc(OC5C=CC(c6ccccc6)OC5CO)cc4CCC3C1CCC2=O (some centres undefined)	none (no result: PNC assembly inh, HPGD inh)
CN1CCN(C(=O)NCC23CC4CC(CC(C4)C2)C3)CC1	none (no result: PNC assembly inh, HPGD inh)
CCOC(=O)c1c(NC(=O)CC)sc(C(C)=O)c1C	HPGD inh inconclusive, ALDH1A1 block 14µM
O=C(Nc1ccccc1)c1ccc(Cc2nc3ccccc3[nH]2)cc1	none (no result: PNC assembly inh)
O=C(CN1C(=O)c2ccccc2C1=O)NN1C(=O)c2ccccc2C1=O	ALDH1A1 block 2.8µM
CCN1CCN(C(=O)C2CCN(S(=O)(=O)c3cccc4cccnc34)CC2)CC1	none
O=C(c1ccccc1)c1ccc(OCCCN2CCCC2)cc1	none
CC(=O)C1=C(N2CCCCC2)CCC1=O	none
COc1ccc2c(c1)C(=O)[C@@H](OC(=O)N[C@H]1CCCc3ccccc31)[C@H](c1ccc(OC)c(Br)c1)O2	ALDH1A1 block 12.6µM (no result: PNC assembly inh)
CC(=O)O[C@H]1C[C@H]2CC[C@@H]3[C@@H](CC[C@]4(C)[C@H](OC(C)=O)[C@H]([N+]5(C)CCCCC5)C[C@@H]34)[C@]2(C)C[C@H]1[N+]1(C)CCCCC1	none (no result: PNC assembly inh)
c1coc(-c2nn3c(-c4ccco4)nnc3s2)c1	ALDH1A1 block 20µM
O=[N+]([O-])c1ccc(/C=N/n2c(COc3ccccc3)n[nH]c2=S)cc1	PNC assembly inh inconclusive, HPGD inh 5µM, ALDH1A1 block 28µM
O=C(/C=C/c1ccccn1)c1cc(Br)ccc1O	ALDH1A1 block 22.4µM (no result: PNC assembly inh, HPGD inh)
CC(C)c1ccc(OCC(O)CN2CCN(c3ccccc3)CC2)cc1 (centres undefined)	ALDH1A1 block inconclusive
N#Cc1ccccc1/C=N/Nc1nc(-c2ccccc2)c2cc(Cl)ccc2n1	none
c1ccc(C(CCN2CC3CCC(CC3)C2)c2ccccc2)cc1	none (no result: PNC assembly inh)
COc1ccc(CCNC(=O)CSc2nc3ccccc3o2)cc1	PNC assembly inh inconclusive, ALDH1A1 block inconclusive
Nn1c(SCc2ccccn2)nncc1=O	none (no result: PNC assembly inh, HPGD inh)
CC(=O)Nc1ccc(NC(=O)c2ccc(NS(=O)(=O)c3cc(C(C)(C)C)cc(C)c3C)cc2)cc1	PNC assembly inh -89
CC(C)c1ccc(NC(=O)C(c2ccccc2)N2CC(=O)Nc3ccccc32)cc1 (centres undefined)	ALDH1A1 block inconclusive
Cc1c(Cl)cccc1NC(=O)C(=O)NNC(=O)c1ccccc1F	none (no result: PNC assembly inh, HPGD inh)
CC(C)c1ccc(N=C(N)N=C(N)N)cc1	none (no result: PNC assembly inh, HPGD inh)
O=c1c2ccccc2c(C=NCCCN2CCOCC2)c(O)n1Cc1ccccc1	ALDH1A1 block 14µM
O=C(O)CN=C1NC2(CCCCC2)Cc2ccccc21	PNC assembly inh -100.0
O=C(CN1C2=NCCCN2c2ccccc21)c1ccc(Cl)cc1Cl	PNC assembly inh inconclusive
COc1ccc(N2C(=O)CSC2c2ccc3c(c2)OCO3)c(OC)c1 (centres undefined)	PNC assembly inh inconclusive
Cc1ccc(/C=C2\SC(=S)N(C3CCS(=O)(=O)C3)C2=O)cc1 (centres undefined)	none (no result: PNC assembly inh, HPGD inh)
COc1ccccc1N1C(=O)CC(Sc2n[nH]c(-c3cccc(C)c3)n2)C1=O (centres undefined)	HPGD inh inconclusive, ALDH1A1 block 2µM
CC(=O)NCCNc1ncncc1-c1ccccc1CN(C)C	none (no result: PNC assembly inh, HPGD inh)
Cc1ccc2c(c1)c(C)cc[n+]2Cc1ccccc1	none (no result: HPGD inh)
CCc1noc(C)c1C(=O)N1CCCC(C(=O)c2ccc(OC)c(F)c2)C1 (centres undefined)	ALDH1A1 block 7.08µM (no result: PNC assembly inh, HPGD inh)
CCOC(=O)c1[nH]cnc1C(=O)NCc1ccccc1	none (no result: PNC assembly inh, HPGD inh)
COc1ccc(S(=O)(=O)N2CCOCC2)cc1NC(=O)COC(=O)C1COc2ccccc2O1 (centres undefined)	PNC assembly inh -92.3
Cc1cccn2c(=O)c(C=O)c(N3CCC4(CC3)OCCO4)nc12	none (no result: PNC assembly inh, HPGD inh)
Cc1cc(C)nc(NS(=O)(=O)c2ccc(NC(=S)NC(=O)C3CCCC3)cc2)n1	none
Fc1cc(F)c(F)c(SCCc2ccncc2)c1F	PNC assembly inh inconclusive, HPGD inh inconclusive, ALDH1A1 block 7.9µM
Cn1nc(-c2ccc(OCC(=O)Nc3ccccc3)cc2)c2ccccc2c1=O	PNC assembly inh inconclusive, HPGD inh 28µM
CC(=O)Nc1c(O)nc(SCC(=O)Nc2cccc(C)c2)[nH]c1=O	PNC assembly inh inconclusive
Cc1c(N=Cc2nc3ccccc3n2C)c(=O)n(-c2ccccc2)n1C	none
O=C(CNS(=O)(=O)c1cccc2nsnc12)NCc1ccc(Cl)cc1	ALDH1A1 block inconclusive
